Among all 360,000 compounds or so, about 3,600 (1%) were called active. Shown is part of a subset that was picked to be rich in actives. Unmarked numbers belong to inactive results.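 How the source made its calls: active means compounds whose plate-normalised and pattern-corrected inhibition of the luciferase reporter signal at the single screening dose is 50% or more; inactive means the rest.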
experiment: TROY pathway blockers in reporter cells – Q293 LMP1-TROYcd cells, NF-kB luciferase, uHTS, primary screen (AID 1347056); settings: 4 h, at 10 µM, stronger effect = higher value

Structure (SMILES) | inhibition
COC(=O)c1ccc(C)c(NC(=O)C2CC(=O)N(C3CCCC(C)C3C)C2)c1 (stereo not given) | -0.78%
CCN1C(=O)[C@@H]2[C@@H]3CN(S(=O)(=O)c4ccccc4C)[C@@H](c4ccc(Cl)cc4)[C@@H]3C(=O)C[C@@H]2C1=O | 14.4%
COc1ccc(OC)c(CCNC(=O)CCn2ccc3cc(S(=O)(=O)N4CCCC4)ccc32)c1 | -2.42%
CCn1c(CC(=O)Nc2ccccc2C)nnc1SCC(=O)NC1=NCCS1 | 11%
CCOc1ccc(C(C(=O)NC2CCCC2)N(C(=O)c2snc(C(N)=O)c2N)C2CCCC2)cc1 (stereo not given) | -0.96%
COC(=O)CSc1snnc1-c1ccc(Cl)c(Cl)c1 | -45.5%
COC(=O)Cc1[nH]n(-c2nc3ccccc3s2)c(=O)c1C(C)=Nc1ccc(OC)cc1 | 54.6% (active)
CNc1cc(-c2c(OC)cccc2OC)ncn1 | -15.5%
Cc1ccc(N2CCN(c3ccc([N+](=O)[O-])cn3)CC2)c(C)c1 | 5.6%
O=C(Nc1ccc(N2CCOCC2)nc1)c1c(F)cccc1F | -14.2%
CC(Nc1nc(N2CCCC2)nc2ccccc12)c1ccccc1 (stereo not given) | 5.36%
Cn1c(-c2ccc(C(F)(F)F)cc2)cc2onc(-c3ccccc3)c2c1=O | 69.6% (active)
O=C(COC(=O)c1ccc(O)cc1O)c1ccc2c(c1)OCCO2 | 1.99%
O=[N+]([O-])c1cc(S(=O)(=O)NCCc2ccccn2)ccc1Cl | -5.27%
CC(C)(C)c1ccc(Oc2ccc(N)cc2)cc1 | 86.2% (active)
CCCc1cc(=O)[nH]c(SCC(=O)Nc2sc3c(c2C#N)CCCC3)n1 | -13.3%
COC(=O)c1ccccc1NC(=O)Cn1nc(C(F)(F)F)c2c1CCC2 | -27%
CC(=O)N1N=C(c2ccncc2)OC1(Cc1ccccc1)Cc1ccccc1 | 5.47%
CC[C@@H]1Cc2cc(O)ccc2C2=C1c1ccc(O)cc1C[C@H]2CC | 59.9% (active)
O=C(O)C1=C[C@H](c2cccs2)C[C@H](OCCCCO)O1 | -7.03%
O=C(COC(=O)C1CC2CCCC(C1)C2=O)NC(=O)c1ccccc1 (stereo not given) | 4.06%
O=[N+]([O-])/C(N=Nc1ccccc1)=N\Nc1ccccc1 | -1.58%
O=C(COC(=O)c1ccc(Cl)nc1)NCc1ccc2c(c1)OCO2 | -7.63%

Structure (SMILES) | inhibition
CC(C)CCN1CCC(C)(NC(=O)c2ccccc2)C1=O (stereo not given) | -0.82%
CCOC(=O)CCC(NC(=O)c1ccc(CNc2nc3cc(C(F)(F)F)ccc3nc2C(=O)OCC)cc1)C(=O)OCC (stereo not given) | -25.2%
Cc1cccc(N2CCN(S(=O)(=O)c3ccc(-c4cc(C)no4)s3)CC2C)c1 (stereo not given) | -15%
CN1C(=O)c2ccc(NC(=O)C3CCCCC3)cc2C1=O | -41%
Cc1cccc(CNS(=O)(=O)c2ccc(-c3cnc(C4CC4)o3)cc2)c1 | 15.4%
Cc1ccc(CCN2CC(C(=O)O)CC2=O)cc1 (stereo not given) | -21.4%
C=CCN(c1ccccc1C(=O)NCC(=O)OCC)S(=O)(=O)c1ccc(C)cc1 | 1.62%
Cc1ccc(F)cc1NC(=O)N1CCCN(c2ccc(C(F)(F)F)cn2)CC1 | 8.63%
COC(=O)c1sc(C(F)(F)F)c(-c2ccccc2)c1S(=O)(=O)N(C)C | -5.2%
COC(=O)c1cc(OC)c(OC)cc1NC(=O)CSc1ccc(C)cc1 | 21.1%
CCCCN1C(=S)NC[C@@H]1C(C)CC (stereo not given in full) | -3.76%
CC1CCCN(C(=O)Cn2c(=O)oc3ccccc32)C1 (stereo not given) | -6.27%
CCCCC(=O)Nc1ccc2c(c1)C(=O)NC2=O | 10.3%
FC(F)(F)COc1nc(N2CCCCC2)nc(N2CCNCC2)n1 | -47.4%
NC1=CC(=O)C(=O)c2cccnc21 | -15.9%
O=C(CSC(=S)N1CCOCC1)c1ccccc1 | 50.2% (active)
O=C(N[C@@H](Cc1c[nH]c2ccccc12)C(=O)O)OCC1c2ccccc2-c2ccccc21 | -9.94%
Cc1cc(C(C)(C)C)cc(C)c1N | 2.63%
C[N+](C)(C)CCNC(=O)c1c[nH]c2ccccc12 | -5.29%
CCC1(C)NC(=O)N(CC(=O)N2CCN(c3cccc(Cl)c3)CC2)C1=O (stereo not given) | -0.65%
COc1ccccc1CNc1nc(Nc2ccccc2Cl)c2sccc2n1 | 42.1%
CC(=O)c1ccc(S(=O)(=O)NCCC(=O)N2CCN(c3ccccn3)CC2)cc1 | 0.71%
Clc1ccccc1Nc1nc(NCc2cccs2)nc2ccsc12 | 6.87%

Structure (SMILES) | inhibition
CC(=O)Nc1ccc(C(=O)CSc2nc3ccc(C)cc3[nH]2)cc1 | -46.4%
COc1cccc(CNc2nc(NCc3ccccc3OC)nc3ccsc23)c1 | 53.4% (active)
[O-][n+]1c2c(nn1-c1ccc(Cl)c(Cl)c1)-c1nonc1CC2 | 10.8%
CSc1nnc(NC(=O)c2nc(S(=O)(=O)Cc3ccc(C)cc3)ncc2Cl)s1 | -5.7%
COc1ccc(-n2ncc3c(N4CCCc5ccccc54)ncnc32)cc1 | 62.1% (active)
O=[N+]([O-])/C=C/c1ccc2c(ccn2Cc2ccccc2)c1 | 81.4% (active)
Cc1nc2ccccc2c(=O)n1NC(=O)c1ccc(Cl)c([N+](=O)[O-])c1 | 73.3% (active)
O=C(N/N=C/c1ccsc1)c1cc(O)cc(O)c1 | -3.65%
CSc1ccccc1C(=O)Nc1cccc(C(C)=O)c1 | 8.76%
O=C(OCc1ccccc1F)c1ccc2c(c1)OCCO2 | -79.6%
COc1ccc(-c2nc(-c3ccccc3)no2)c(OC)c1 | 72.5% (active)
CCCS(=O)(=O)NC(=O)C1(C)CCN(C(=O)c2sccc2C)C1 (stereo not given) | -21%
CN(C(=O)CN1C(=O)S/C(=C\c2ccccc2F)C1=O)C1CCS(=O)(=O)C1 (stereo not given) | 6.08%
O=C1c2ccccc2C(Nc2ccc3c(c2)OCCO3)N1Cc1ccco1 (stereo not given) | 62% (active)
CN(C)c1nc(=Nc2cccc(Cl)c2)ss1 | -31.5%
CCC(C)NC(=O)CN(C1CCCCC1)S(C)(=O)=O (stereo not given) | -2.32%
CCOC(=O)C1CCCN(C(=O)Cn2ncc3c(=O)oc4ccc(C)cc4c32)C1 (stereo not given) | 1.47%
Cc1cccc(CC(=O)N2CCN=C2SCc2ccc([N+](=O)[O-])cc2)c1 | -7.77%
CC1CCN(c2ccc3c(c2)S(=O)(=O)c2cc(C(=O)O)ccc2C3=O)CC1 | -46.1%
O=C(COC(=O)c1ccncc1)c1ccccc1 | -18.8%
COc1ccccc1OCCNc1cc(N2CCOCC2)ccc1[N+](=O)[O-] | -25%
Cc1noc(C)c1C(=O)NC(C)c1ccc2c(c1)OCO2 (stereo not given) | 1.6%
COCCn1c(C)cc(C2=NNC(=Nc3ccc(F)cc3)SC2)c1C | 56.7% (active)

Structure (SMILES) | inhibition
Cc1ccc(C(=O)O/N=C(\N)c2ccccn2)cc1Cl | 72.9% (active)
O=c1ccc2cc(S(=O)(=O)NCCCc3ccccc3)ccc2[nH]1 | -7.06%
Cc1cccc(CS(=O)(=O)c2ncc(Cl)c(C(=O)Nc3ccc(F)cc3)n2)c1 | 70.8% (active)
O=C1c2ccccc2S(=O)(=O)c2cc(N3CCN(c4ccccn4)CC3)ccc21 | 69.7% (active)
CSc1nc(N(C)NC(=O)c2cccc(C)c2)c2ccccc2n1 | 25.9%
CCOC(=O)Cn1c(O)c(N=NC(=O)CNC(=O)Cc2ccccc2)c2ccccc21 | -7.61%
CSc1ncnc2c1ncn2CC(=O)C1CCC2C3CCC4=CC(=O)CCC4(C)C3CCC12C (stereo not given) | 76.2% (active)
O=C(COc1ccc2c3c(c(=O)oc2c1)CCC3)NC1CCCCC1 | -1.91%
CC(NC(=O)c1ccc(S(=O)(=O)Nc2ccccc2)cc1)c1ccc(S(N)(=O)=O)cc1 (stereo not given) | 2.55%
c1ccc(COc2nsnc2N2CCOCC2)cc1 | 11%
COc1ccc(/C(C)=N/N2CCOCC2)c(O)c1 | 6.68%
CCn1c(/C=C/c2ccc([N+](=O)[O-])o2)nc2ccccc2c1=O | 1.09%
CN(CC(=O)Nc1ccc(Cl)c(C(F)(F)F)c1)C(=O)CCC(=O)c1ccccc1 | 29.4%
O=C(O)CCCC(=O)Nc1ccccc1-n1ccnc1 | 13%
CC(C)Cn1c(N)c(C(=O)NCc2cccs2)c2nc3ccccc3nc21 | 51.3% (active)
C=CCn1c(COc2ccccc2F)nnc1SCC(=O)N1CC(=O)Nc2ccccc21 | -21.6%
COc1ccc(CCN2C(=O)c3[nH]nc(-c4ccccc4O)c3C2c2ccc(C)cc2)cc1OC (stereo not given) | 22.8%
O=C(Nc1cc(C(F)(F)F)ccc1Cl)c1cc2nc3c(c(C(F)(F)F)n2n1)CCCC3 | 79% (active)
COc1ccc2c(c1)C=CC1(O2)N(CCO)c2ccccc2C1(C)C (stereo not given) | 74.4% (active)
CC(=O)Nc1sc2c(c1C(c1cccc(F)c1)N1CCN(CCO)CC1)CCCC2 (stereo not given) | -6.54%
CCCCCCN1CCN(C2CN(Cc3cn(Cc4ccc(F)cc4)nn3)S(=O)(=O)C2)CC1 (stereo not given) | 0.62%
